Values joined by “and” are separate entries in the source; they are usually repeats but may differ in a detail not shown here. Equal values may be shown once. Active and inactive are the calls of the source.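 The calls were made as follows, unless noted: active = inhibition at or above 50% at 10 µM; inactive = inhibition below 50%.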
Legend:
[1] = inhibitors of TNFa-induced NFkB p65 translocation, primary screen, imaging, HUVEC, MLSMR starter and 10KST1 sets (AID 438;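 active = inhibition above 20% together with a positive visual image hit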;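 also: compound added about 3h40 before a 20 min TNFalpha stimulation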;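 as to inhibition: signal is the nuclear over cytoplasmic p65 intensity ratio per well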); details: HUVEC TNFa-induced p65 nuclear translocation; cell count: measured here: nuclei count (cytotoxicity indicator), at 2.08 µM; inhibition: at 2 µM, stronger effect = higher value, 0% TNFa-plus-vehicle, 100% no-TNFa wells
[2] = inhibitors of mutant huntingtin aggregation, primary screen, imaging, exon1htt(103Q)mCFP cells, high-content imaging (AID 483;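 active = visual image review flags a hit and inhibition of aggregation exceeds 20%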;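 also: compound exposure lasted 3 days before fixation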;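 as to nuclei count: percent of the per-plate median nuclei count of sample wells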); details: exon1htt(103Q)mCFP cell line, aggregate imaging, at 2 µM; inhibition of aggregation: stronger effect = higher value; nuclei count: measured here: cell count, toxicity
[3] = inhibitors of E-selectin induction by TNFa, primary screen, imaging, HUVEC, immunofluorescence, MLSMR starter and 10KST1 sets (AID 487;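 active = visually confirmed hit in the image check and inhibition above 20%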;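 as to inhibition: signal is fraction of cell area covered by stained E-selectin grains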;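 as to nuclei count: 100% = median nuclei count of all wells on the same plate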); details: HUVEC TNFalpha-induced E-selectin immunofluorescence imaging, at 2 µM; inhibition: stronger effect = higher value; nuclei count: measured here: cell number, toxicity
[4] = DUSP6 inhibitors restoring Erk phosphorylation by chemical complementation, primary imaging in DUSP6-transfected HeLa (AID 609;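 active = compounds giving at least 50% inhibition in the cell-based MKP-3 phosphatase rescue imaging test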;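 as to inhibition: phospho-Erk level distribution per well compared with pooled transfected vehicle control wells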); details: HeLa MKP-3 transfected, phospho-Erk imaging KS statistic, at 10 µM, cells stimulated with TPA for 15 min
[5] = target: Dual specificity protein phosphatase 6 (Homo sapiens) (UniProt Q16828); assay: as above; details: HeLa MKP-3 transfected, phospho-Erk imaging KS statistic; at 10 µM; stronger effect = higher value; cells stimulated with TPA for 15 min
Dual specificity protein phosphatase 6 (Homo sapiens), sequence (Q16828 whole entry, looked up): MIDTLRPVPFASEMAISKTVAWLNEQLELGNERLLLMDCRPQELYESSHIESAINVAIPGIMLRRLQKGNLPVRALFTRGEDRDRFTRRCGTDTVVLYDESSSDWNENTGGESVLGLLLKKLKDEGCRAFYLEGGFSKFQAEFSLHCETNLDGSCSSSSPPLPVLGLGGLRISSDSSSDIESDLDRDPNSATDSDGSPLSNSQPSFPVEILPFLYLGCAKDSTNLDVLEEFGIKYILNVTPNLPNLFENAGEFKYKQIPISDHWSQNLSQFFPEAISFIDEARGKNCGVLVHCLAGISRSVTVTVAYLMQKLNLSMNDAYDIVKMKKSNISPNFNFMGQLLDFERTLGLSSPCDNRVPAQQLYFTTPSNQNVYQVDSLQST

[6] = target: Voltage-gated potassium channel subunit beta-2 (Rattus norvegicus) (UniProt P62483); assay: KvBeta enzyme negative modulators, primary screen, biochemical, NADPH fluorescence (AID 622;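 active = fluorescence slope higher than the sample average by over 3 SD, cut at about -0.22 in these data, passing the limit was not always enough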;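 also: slope of raw intensity against log time taken from 70 to 1610 s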); details: recombinant KvBeta, 4-cyanobenzaldehyde reduction, at 10 µM, stronger effect = higher value
Voltage-gated potassium channel subunit beta-2 (Rattus norvegicus), sequence (P62483 whole entry, looked up): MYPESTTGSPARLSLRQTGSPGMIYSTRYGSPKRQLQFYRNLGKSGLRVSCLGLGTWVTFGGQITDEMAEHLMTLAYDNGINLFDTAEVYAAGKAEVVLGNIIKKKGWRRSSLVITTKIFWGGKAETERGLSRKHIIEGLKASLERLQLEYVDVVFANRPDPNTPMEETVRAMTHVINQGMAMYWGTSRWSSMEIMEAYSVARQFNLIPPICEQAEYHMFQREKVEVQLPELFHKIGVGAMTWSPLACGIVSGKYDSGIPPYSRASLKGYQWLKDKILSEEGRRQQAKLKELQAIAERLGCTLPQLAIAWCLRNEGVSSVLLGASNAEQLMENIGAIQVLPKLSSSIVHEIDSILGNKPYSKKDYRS

[7] = target: Voltage-gated potassium channel subunit beta-2 (Rattus norvegicus) (UniProt P62483); assay: KvBeta positive modulators, primary screen, biochemical, NADPH fluorescence (AID 623;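 active = NADPH fluorescence slope more negative than the mean of all samples by about 3 SD, 99.7% confidence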;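 also: fluorescence intensity change per second fitted from 20 to 320 s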); details: Recombinant KvBeta, NADPH fluorescence decrease slope, 10 min; at 10 µM; stronger effect = lower value
[8] = target: Alpha-2C adrenergic receptor (Homo sapiens) (UniProt P18825); assay: modulators of alpha2C/GIRK thallium flux, primary screen, cell-based, HEK293 alpha2C/GIRK1/2 (AID 624;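 active = fluorescence slope after compound addition differing from the mean of all screened samples at 99.7% confidence, in either direction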;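 also: slope of fluorescence ratio to pre-addition baseline per second over 15 to 24 s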); details: thallium flux BTC fluorescence, at 10 µM, actives lie on both sides
Alpha-2C adrenergic receptor (Homo sapiens), sequence (P18825 whole entry, looked up): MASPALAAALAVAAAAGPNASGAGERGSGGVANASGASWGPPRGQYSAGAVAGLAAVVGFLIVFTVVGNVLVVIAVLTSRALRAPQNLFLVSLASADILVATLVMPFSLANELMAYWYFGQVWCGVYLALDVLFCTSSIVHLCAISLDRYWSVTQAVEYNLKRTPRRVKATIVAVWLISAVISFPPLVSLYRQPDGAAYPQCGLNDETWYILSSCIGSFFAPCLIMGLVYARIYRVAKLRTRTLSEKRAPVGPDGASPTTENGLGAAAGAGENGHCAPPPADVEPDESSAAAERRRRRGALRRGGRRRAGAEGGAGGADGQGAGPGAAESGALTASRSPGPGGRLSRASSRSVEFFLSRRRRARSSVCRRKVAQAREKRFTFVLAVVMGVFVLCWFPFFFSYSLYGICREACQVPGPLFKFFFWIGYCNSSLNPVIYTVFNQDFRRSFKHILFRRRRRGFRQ

[9] = inhibitors of larval lipid processing in zebrafish, primary screen, whole organism, PED6 fluorescence, gall bladder and intestine (AID 686;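 active = a full or partial loss of lipid-probe fluorescence in the fish gall bladder, intestine or both, judged by eye; inactive = no fluorescence loss, or compound toxic to the fish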;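 also: larvae 5 to 7 days old with five fish per well; signal comes from phospholipase A2 cleavage of quenched PED6 carried via bile; overnight exposure to compound and PED6 before scoring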); details: Zebrafish larvae PED6 lipid processing, fluorescence scoring; screened at 20 µM (by protocol)
[10] = inhibitors of Chlamydomonas gravitaxis, primary screen, whole organism, Chlamydomonas reinhardtii, WT vs cilia-less mutant, absorbance, 96-well (AID 463189;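 active = inhibition at or above 50% relative to wild type and mutant plate controls; inactive = inhibition below 50%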;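 also: 0% = wild type cc124 cells in DMSO and 100% = ciliumless bld1 mutant cells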); details: OD600 absorbance, 2 days, at 10 µM, stronger effect = higher value
[11] = inhibitors of Sendai virus-induced IRF3 signaling, primary screen, TLR/RLR signaling modifier project, cell-based, Sendai virus stimulus, luciferase, 10K MLSCN set (AID 602276); details: HEK293 RL24 IRF3 luciferase reporter, at 10 µM, stronger effect = higher value;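 also: firefly luciferase from ISG56 promoter only with Renilla not read in this screen; 0% = Sendai virus plus DMSO and 100% = medium plus DMSO without virus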
[12] = inhibitors of poly I:C-induced TLR3 signaling, primary screen, cell-based, poly I:C stimulus, luciferase, 10K MLSCN set (AID 602277;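 active = inhibition of the reporter signal at or above 50%; inactive = inhibition below 50%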); details: HEK293-TLR3 RL24 IRF3 luciferase reporter, at 10 µM, stronger effect = higher value
[13] = measured here: cell density z-score
[14] = measured here: nuclear c-Myc green intensity z-score
[15] = measured here: nuclear pErk red intensity z-score, stronger effect = higher value

## O=C(O)CC1SC(=Nc2cccc(C(F)(F)F)c2)NC1=O (stereo not given)
[1]
  cell count: 447
  inhibition: -2.2% (inactive)
[2]
  inhibition of aggregation: 3.4% (inactive)
  nuclei count: 95.3%
[3]
  inhibition: -42.6% (inactive)
  nuclei count: 105%
[4]; [13]
  z-score: -0.141
[4]; [14]
  z-score: 1.56
[4]; [15]
  z-score: 0.654
[5]
  inhibition: 3.42% (inactive)
[6]
  fluorescence slope: -0.448 (inactive)
[7]
  NADPH fluorescence slope: 1.4e-05 (inactive)
[8]
  slope: 0.0048 (inactive)
[9]
  outcome: inactive
[10]
  inhibition: 34.2% (inactive)
[11]
  inhibition: 19.6% (inactive)
[12]
  inhibition: 19.9% (inactive)

## Cc1cc(C)n(-c2nnc(C)n2/N=C/c2ccccc2F)n1
[1]
  cell count: 592
  inhibition: -10% (inactive)
[2]
  inhibition of aggregation: -14.2% (inactive)
  nuclei count: 107%
[3]
  inhibition: -75.7% (inactive)
  nuclei count: 153%
[4]; [13]
  z-score: 0.554
[4]; [14]
  z-score: 1.09
[4]; [15]
  z-score: -0.737
[5]
  inhibition: 9.82% (inactive)
[6]
  fluorescence slope: -0.53 (inactive)
[7]
  NADPH fluorescence slope: -4.2e-05 (inactive)
[8]
  slope: 0.00446 (inactive)
[9]
  outcome: inactive
[10]
  inhibition: 5.75% (inactive)
[11]
  inhibition: 13.6% (inactive)
[12]
  inhibition: 22% (inactive)

## CC(CN1c2ccccc2Sc2ccccc21)N(C)C (stereo not given)
[1]
  cell count: 546
  inhibition: 2.6% (inactive)
[2]
  inhibition of aggregation: 6.8% (inactive)
  nuclei count: 100%
[3]
  inhibition: -48.8% (inactive)
  nuclei count: 109%
[4]; [13]
  z-score: 2
[4]; [14]
  z-score: -0.736
[4]; [15]
  z-score: 0.272
[5]
  inhibition: -0.828% (inactive)
[6]
  fluorescence slope: -0.478 (inactive)
[7]
  NADPH fluorescence slope: -1.7e-05 (inactive)
[8]
  slope: 0.0061 (inactive)
[9]
  outcome: inactive
[10]
  inhibition: 91.5% (active) and 139% (active)
[11]
  inhibition: 5.11% (inactive)
[12]
  inhibition: 31% (inactive)

## O=C1NC2c3ccccc3C(=O)N2c2c1cnn2-c1ccccc1 (stereo not given)
[1]
  cell count: 603
  inhibition: -7.1% (inactive)
[2]
  inhibition of aggregation: -11.1% (inactive)
  nuclei count: 111%
[3]
  inhibition: -48.5% (inactive)
  nuclei count: 146%
[4]; [13]
  z-score: 0.407
[4]; [14]
  z-score: 0.889
[4]; [15]
  z-score: -0.995
[5]
  inhibition: 7.83% (inactive)
[6]
  fluorescence slope: -0.425 (inactive)
[7]
  NADPH fluorescence slope: -1.7e-05 (inactive)
[8]
  slope: 0.00503 (inactive)
[9]
  outcome: inactive
[10]
  inhibition: 14.6% (inactive)
[11]
  inhibition: -6.19% (inactive)
[12]
  inhibition: 6.35% (inactive)

## COc1ccc(C2/C(=C(/O)c3ccc(OC(C)C)cc3)C(=O)C(=O)N2CCCN2CCOCC2)cc1 (stereo not given)
[1]
  cell count: 466
  inhibition: 4.1% (inactive)
[2]
  inhibition of aggregation: -2.7% (inactive)
  nuclei count: 102%
[3]
  inhibition: -19.1% (inactive)
  nuclei count: 134%
[4]; [13]
  z-score: -0.477
[4]; [14]
  z-score: 0.263
[4]; [15]
  z-score: 0.227
[5]
  inhibition: -11.9% (inactive)
[6]
  fluorescence slope: -0.319 (inactive)
[7]
  NADPH fluorescence slope: -2e-05 (inactive)
[8]
  slope: 0.00508 (inactive)
[9]
  outcome: inactive
[10]
  inhibition: -1.04% (inactive)
[11]
  inhibition: 9.78% (inactive)
[12]
  inhibition: 13.7% (inactive)

## C[C@]12CC[C@@H]3c4ccc(OS(=O)(=O)O)cc4CC[C@H]3[C@@H]1CCC2=O
[1]
  cell count: 725
  inhibition: -2.6% (inactive)
[2]
  inhibition of aggregation: 1.7% (inactive)
  nuclei count: 98.9%
[3]
  inhibition: -120% (inactive)
  nuclei count: 121%
[4]; [13]
  z-score: 1.77
[4]; [14]
  z-score: -0.742
[4]; [15]
  z-score: -1.13
[5]
  inhibition: 1.48% (inactive)
[6]
  fluorescence slope: -0.507 (inactive)
[7]
  NADPH fluorescence slope: -4.6e-05 (inactive)
[8]
  slope: 0.00404 (inactive)
[9]
  outcome: inactive
[10]
  inhibition: 2.37% (inactive)
[11]
  inhibition: 11.2% (inactive)
[12]
  inhibition: 25.7% (inactive)

## CCCC(=O)Nc1ncnc2c1ncn2[C@@H]1O[C@@H]2COP(=O)(O)O[C@H]2[C@H]1OC(=O)CCC
[1]
  cell count: 447
  inhibition: 15.4% (inactive)
[2]
  inhibition of aggregation: 14.3% (inactive)
  nuclei count: 96.1%
[3]
  inhibition: -67.8% (inactive)
  nuclei count: 127%
[4]; [13]
  z-score: 0.217
[4]; [14]
  z-score: 0.395
[4]; [15]
  z-score: 0.177
[5]
  inhibition: 21.2% (inactive)
[6]
  fluorescence slope: -0.511 (inactive)
[7]
  NADPH fluorescence slope: -7.6e-06 (inactive)
[8]
  slope: 0.00504 (inactive)
[9]
  outcome: inactive
[10]
  inhibition: 29.3% (inactive)
[11]
  inhibition: 18.6% (inactive)
[12]
  inhibition: 40.7% (inactive)

## CCN(CC)CCCC1(CN)OCCc2ccccc21 (stereo not given)
[1]
  cell count: 475
  inhibition: -12.9% (inactive)
[2]
  inhibition of aggregation: -31.3% (inactive)
  nuclei count: 86.5%
[3]
  inhibition: -55.8% (inactive)
  nuclei count: 104%
[4]; [13]
  z-score: 1.04
[4]; [14]
  z-score: 0.0892
[4]; [15]
  z-score: -0.524
[5]
  inhibition: 17% (inactive)
[6]
  fluorescence slope: -0.378 (inactive)
[7]
  NADPH fluorescence slope: -6.2e-06 (inactive)
[8]
  slope: 0.00288 (inactive)
[9]
  outcome: inactive
[10]
  inhibition: 24.5% (inactive)
[11]
  inhibition: 5.61% (inactive)
[12]
  inhibition: 50.5% (active)

## COc1ccc2c(c1OC)C(=O)OC2C1c2c(cc3c(c2OC)OCO3)CCN1C (stereo not given)
[1]
  cell count: 463 and 544
  inhibition: -10.9% (inactive) and 0.8% (inactive)
[2]
  inhibition of aggregation: -1% (inactive) and -12.6% (inactive)
  nuclei count: 101% and 94.4%
[3]
  inhibition: -43.9% (inactive) and -115% (inactive)
  nuclei count: 132% and 119%
[4]; [13]
  z-score: 1.55
[4]; [14]
  z-score: -0.813
[4]; [15]
  z-score: -0.77
[5]
  inhibition: 5.42% (inactive)
[6]
  fluorescence slope: -0.541 (inactive) and -0.459 (inactive)
[7]
  NADPH fluorescence slope: 7.5e-05 (inactive) and -6e-05 (inactive)
[8]
  slope: 0.0053 (inactive) and 0.00526 (inactive)
[9]
  outcome: inactive
[10]
  inhibition: 19.2% (inactive)
[11]
  inhibition: 23.1% (inactive) and 13.1% (inactive)
[12]
  inhibition: 29.1% (inactive) and 24% (inactive)

## CCN1CCN(c2nc3c(C)cccn3c(=O)c2/C=C(\C#N)S(=O)(=O)c2ccccc2)CC1
[1]
  cell count: 501
  inhibition: -1.7% (inactive)
[2]
  inhibition of aggregation: -13.4% (inactive)
  nuclei count: 108%
[3]
  inhibition: -71.1% (inactive)
  nuclei count: 118%
[4]; [13]
  z-score: 0.894
[4]; [14]
  z-score: -1.58
[4]; [15]
  z-score: 2.23
[5]
  inhibition: 3.5% (inactive)
[6]
  fluorescence slope: -0.517 (inactive)
[7]
  NADPH fluorescence slope: -1.8e-05 (inactive)
[8]
  slope: 0.00181 (inactive)
[9]
  outcome: inactive
[10]
  inhibition: 18.9% (inactive)
[11]
  inhibition: 9.29% (inactive)
[12]
  inhibition: 23.8% (inactive)

Source: PubChem BioAssay
